Here are results for 15 compounds from PubChem BioAssay (NCATS).

In general, viability refers to a read-out of living cells in per cent, often relative to untreated cells.

Assay [1] is described as follows: Quantitative High-Throughput drug screen in 47 multiple myeloma cell lines against the NCATS MIPE library collection: OCIMY7_PLB cell viability assay (AID 1918987). Further: nearly all actives have a fitted effect of over 65% in size. The settings on record: OCI-MY7 myeloma viability, CellTiter-Glo ATP, 48 h; viability (% of DMSO): at 45.8 µM (top of the series). The method, boiled down: (§1)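 Readout: median RLU from CellTiter-Glo after 5 min at room temperature. Preceding step was 48 h drug treatment of 500 cells/well at 37 °C, 5% CO2, with DMSO-only and media-only control wells.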

Assay [2] can be described thus: Quantitative High-Throughput drug screen in 47 multiple myeloma cell lines against the NCATS MIPE library collection: OCIMY5_PLB cell viability assay (AID 1918988). Further: nearly all actives have a fitted effect of over 65% in size. The method in brief: as §1
Assay [3] can be described thus: Quantitative High-Throughput drug screen in 47 multiple myeloma cell lines against the NCATS MIPE library collection: OPM1_PLB cell viability assay (AID 1918989). Further: nearly all actives have a fitted effect of over 40% in size. The method, boiled down: as §1
Assay [4] in a line: Quantitative High-Throughput drug screen in 47 multiple myeloma cell lines against the NCATS MIPE library collection: SKMM1_PLB cell viability assay (AID 1919863). Further: nearly all actives have a fitted effect of over 35% in size. The settings on record: SKMM1 myeloma viability, CellTiter-Glo ATP, 48 h; viability: hits give low values. The method in brief: as §1
A general note: ATP-based viability assays read luminescence as a measure of living cells.

Assay [5] is described as follows: Quantitative High-Throughput drug screen in 47 multiple myeloma cell lines against the NCATS MIPE library collection: XG1_PLB cell viability assay (AID 1919866). Further: nearly all actives have a fitted effect of over 35% in size. The method in brief:
as §1

Assay [6] can be described thus: Quantitative High-Throughput drug screen in 47 multiple myeloma cell lines against the NCATS MIPE library collection: VP6_DJ cell viability assay (AID 1919867). Further: nearly all actives have a fitted effect of over 40% in size. The method in brief:
as §1

A short description of assay [7]: Quantitative High-Throughput drug screen in 47 multiple myeloma cell lines against the NCATS MIPE library collection: UTMC2_PLB cell viability assay (AID 1919868). Further: nearly all actives have a fitted effect of over 55% in size. The following applies: CellTiter-Glo ATP luminescence, 48 h; viability (% of DMSO control): at 45.8 µM (top of the series). The method, boiled down:
as §1

Assay [8] is described as follows: Quantitative High-Throughput drug screen in 47 multiple myeloma cell lines against the NCATS MIPE library collection: PE2_PLB cell viability assay (AID 1919869). Further: nearly all actives have a fitted effect of over 35% in size. The method in brief:
as §1

Assay [9] is described as follows: Quantitative High-Throughput drug screen in 47 multiple myeloma cell lines against the NCATS MIPE library collection: XG6_PLB cell viability assay (AID 1919865). Further: nearly all actives have a fitted effect of over 40% in size. The method, boiled down:
as §1

Assay [10] can be described thus: Quantitative High-Throughput drug screen in 47 multiple myeloma cell lines against the NCATS MIPE library collection: U266_ATCC cell viability assay (AID 1919864). Further: nearly all actives have a fitted effect of over 35% in size.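 On viability (% of DMSO control): 0% = media-only wells without cells and 100% = DMSO-only wells.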 The method in brief: as §1

Results filed as inconclusive are left out. Values without a mark were called inactive. The source made the active and inactive calls. The call rests on the fitted dose curve; in most records, active means well fitted cell-killing curve with a large enough effect; inconclusive means small, poorly fitted or top-dose-only effect, or effect the other way; inactive means no such curve, though single readings can be large or run the other way.
Potency means the concentration at half of the fitted maximal effect.

With `COc1cc2ncnc(-n3nc(-c4ccccn4)nc3N)c2cc1OC`, the Potency is 1.66 µM (active) in assay [1]; 5.26 µM (active) in assay [2]; 11.8 µM (active) in assay [3]; 0.662 µM (active) in assay [4]; 5.9 µM (active) in [5]; 6.62 µM (active) in [6]. For the same compound, the Potency in assay [7] is 3.32 µM (active); in [8], 3.72 µM (active).
As for `CC1(C)CCC(CN2CCN(c3ccc(C(=O)NS(=O)(=O)c4ccc(NCC5CCOCC5)c([N+](=O)[O-])c4)c(Oc4cnc5[nH]ccc5c4)c3)CC2)=C(c2ccc(Cl)cc2)C1`, the Potency in assay [1] was 0.59 µM (active); in assay [2] it was 0.0148 µM (active); in assay [3] it was 5.26 µM (active); in [4], 20.9 µM (active); in [6], 7.43 µM (active); in assay [8] it was 16.6 µM (active).
With `CCOC1OC(=O)C[C@H]1NC(=O)[C@@H]1CCCN1C(=O)[C@@H](NC(=O)c1ccc(N)c(Cl)c1)C(C)(C)C` (stereo not given in full), the viability (% of DMSO) in assay [1] is 164% (active). Moreover, the Potency entry in [2], in assay [3], in [9], in [5] and in [8] was “inactive” in each case. Further, in [4], the viability is 129%.
For the compound `CN(C)Cc1cccc(N=C(c2ccccc2)c2c(O)[nH]c3cc(C(=O)N(C)C)ccc23)c1`, the Potency in [1] is 0.935 µM (active); in assay [2] it was 10.5 µM (active); in assay [3], 18.7 µM (active); in assay [10], 18.7 µM (active); in assay [5], 16.6 µM (active); in [6] it was 13.2 µM (active). The Potency is 16.6 µM (active) in assay [7] and 20.9 µM (active) in assay [8].
For `CC[C@@]1(O)C[C@H](O[C@H]2C[C@H](N(C)C)[C@H](O[C@H]3C[C@H](O)[C@H](O[C@H]4CCC(=O)[C@H](C)O4)[C@H](C)O3)[C@H](C)O2)c2c(cc3c(c2O)C(=O)c2c(O)cccc2C3=O)[C@@H]1C(=O)OC`, the Potency in assay [1] was 0.372 µM (active); in [2], 0.0935 µM (active); in assay [3], 0.833 µM (active); in [4] it was 0.833 µM (active); in assay [10], 0.418 µM (active); in assay [9], 0.296 µM (active). Besides, the Potency in [5] was 0.132 µM (active); in assay [6], 0.59 µM (active); in [7], 0.187 µM (active); in assay [8] it was 0.526 µM (active).
Regarding `O=C1c2ccccc2-[n+]2ccc3c([nH]c4ccccc43)c21`, the Potency in assay [1] was 0.264 µM (active); in assay [2], 1.05 µM (active); in [3] it was 0.935 µM (active); in assay [4] it was 2.96 µM (active); in [10] it was 2.35 µM (active); in assay [9], 1.48 µM (active). The Potency was 1.05 µM (active) in [5], 1.48 µM (active) in assay [6], 1.32 µM (active) in assay [7] and 1.87 µM (active) in assay [8].
With `NS(=O)(=O)c1ccc(NC2=CC(=O)c3ccccc3C2=O)cc1`, the Potency in [1] is 2.09 µM (active); in assay [2], 4.69 µM (active); in assay [3], 6.62 µM (active); in assay [4], 4.69 µM (active); in [6] it was 5.9 µM (active); in assay [8], 14.8 µM (active).
`O=C(Nc1cc(Cl)cc2c1[nH]c1cnccc12)c1cccnc1`: the Potency was 14.8 µM (active) in [1]; 16.6 µM (active) in [2]; 20.9 µM (active) in assay [10]; 2.64 µM (active) in assay [9]; 5.26 µM (active) in assay [5]; 7.43 µM (active) in assay [6]. Moreover, in [3], the Potency result was “inactive”.
Turning to `COCCOC(=O)C1=C(C)NC2=C(C(=O)CC(c3ccccc3OC)C2)C1c1cccc(O)c1` (stereo not given), the Potency in [1] was 2.64 µM (active); in assay [2] it was 8.33 µM (active); in [3], 6.62 µM (active); in assay [4], 10.5 µM (active); in assay [10], 13.2 µM (active); in [9] it was 2.64 µM (active). Also, the Potency in [5] was 4.18 µM (active); in assay [6], 2.96 µM (active); in [8], 16.6 µM (active).
Turning to `NC(CO)(CO)CCc1ccc(Sc2cccc(OCc3ccccc3)c2)cc1Cl`, the Potency was 11.8 µM (active) in [1]; 20.9 µM (active) in assay [2]; 6.62 µM (active) in assay [3]; 26.4 µM (active) in [4]; 16.6 µM (active) in [5]; 8.33 µM (active) in assay [6]. Further, the figures for the Potency in assay [7] and in assay [8] were 16.6 µM (active) and 13.2 µM (active), respectively.
As to `Cc1ccc(F)c(NC(=O)Nc2ccc(-c3cccc4[nH]nc(N)c34)cc2)c1`, the Potency in assay [1] was 4.69 µM (active); in [2] it was 20.9 µM (active); in assay [3], 10.5 µM (active); in [10], 16.6 µM (active); in assay [9] it was 16.6 µM (active); in assay [5], 16.6 µM (active). Also, the Potency in assay [6] was 16.6 µM (active); in [7], 8.33 µM (active).
With `CN(C)C1CCN(C(=O)c2ccc(NC(=O)Nc3nc(N4CCOCC4)nc(N4CCOCC4)n3)cc2)CC1`, the Potency was 5.26 µM (active) in assay [1] and 0.0418 µM (active) in assay [2].
On to `C=C1C(=O)[C@@]23C(CC[C@@H]1[C@H]2O)[C@@]12CO[C@]3(O)[C@@H](O)[C@@H]1C(C)(C)CC[C@@H]2O` (stereo not given in full), for which the Potency was 0.296 µM (active) in assay [1]; 1.87 µM (active) in assay [2]; 3.72 µM (active) in [3]; 13.2 µM (active) in assay [4]; 8.33 µM (active) in assay [10]; 1.48 µM (active) in assay [9]. Besides, the Potency in assay [5] is 2.96 µM (active); in assay [6] it was 2.96 µM (active); in [7], 8.33 µM (active); in assay [8], 1.18 µM (active).
For the compound `CC[C@H]1OC(=O)[C@H](C)C(=O)[C@H](C)[C@@H](O[C@H]2O[C@H](C)C[C@H](N(C)C)[C@@H]2O)[C@](C)(OC)C[C@@H](C)C(=O)[C@H](C)[C@H]2N(CCCCn3cnc(-c4cccnc4)c3)C(=O)O[C@]12C`, the results for the Potency in [1], in assay [2] and in assay [6] were 14.8 µM (active), 26.4 µM (active) and 11.8 µM (active), respectively. For the same compound, the Potency result in assay [3], in assay [10] and in [5] was “inactive” throughout.
With `COc1cc2nc(-c3ccc(N4CCN(C)CC4)cc3)nc(NCCN3CCOCC3)c2cc1OC`, the Potency is 14.8 µM (active) in [1]; 0.0187 µM (active) in assay [2]; 0.166 µM (active) in [3]; 0.132 µM (active) in assay [4]; 0.0209 µM (active) in [10]; 0.166 µM (active) in [9]. The Potency in assay [5] was 0.0372 µM (active); in assay [6], 0.187 µM (active); in [7], 0.935 µM (active); in assay [8], 0.148 µM (active).
